Data from the supplement of paper PMC6555819.

Columns and labels:
Assay in all cases: PBM binding z-score (relative to random genomic background probes); higher = stronger binding; sequences stand for … in GC…GCGATTGACAGCGTAGAATGAAGG
[1] = tested on: FXR:RXRa (NR concentration 270 nM, RXRa partner concentration 90 nM)
Summary of the method: (§1)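 Ligand-free nuclear receptor dimers were bound for 1 h to custom Agilent 4×180K protein-binding microarrays. Detection used antibodies against each partner (one per run). Binding z-scores rest on regression-normalized fluorescence, with random background probes as the reference.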

[2] = tested on: LXRa:RXRa (NR concentration 270 nM, RXRa partner concentration 90 nM)
Summary of the method: as §1

[3] = tested on: LXRa homodimer (NR concentration 270 nM)
Summary of the method: as §1

[4] = tested on: LXRb:RXRa (NR concentration 270 nM, RXRa partner concentration 90 nM)
Summary of the method: as §1

[5] = tested on: LXRb homodimer (NR concentration 270 nM)
Summary of the method: as §1

[6] = tested on: PPARa:RXRa (NR concentration 270 nM, RXRa partner concentration 90 nM)
Summary of the method: as §1

[7] = tested on: PPARg:RXRa (NR concentration 180 nM, RXRa partner concentration 90 nM)
Summary of the method: as §1

[8] = tested on: PPARg:RXRa 270nM:90nM, anti-RXR (NR concentration 270 nM, RXRa partner concentration 90 nM)
Summary of the method: as §1

[9] = tested on: PPARg:RXRa 30nM:10nM, anti-RXR (NR concentration 30 nM, RXRa partner concentration 10 nM)
Summary of the method: as §1

[10] = tested on: PPARg:RXRa 90nM:30nM, anti-RXR (NR concentration 90 nM, RXRa partner concentration 30 nM)
Summary of the method: as §1

[11] = tested on: PPARg:RXRa DBDmut IVT, anti-RXR (DBD mutation: RXRa K156A/R161A, NR concentration 270 nM, RXRa partner concentration 90 nM)
Summary of the method: as §1

[12] = tested on: PPARg:RXRa IVT, anti-PPARg (NR concentration 270 nM, RXRa partner concentration 90 nM)
Summary of the method: as §1

[13] = tested on: PPARg DBDmut:RXRa IVT, anti-PPARg (DBD mutation: PPARg1 K132A/R137A, NR concentration 270 nM, RXRa partner concentration 90 nM)
Summary of the method: as §1

[14] = tested on: PPARg DBDmut IVT, anti-PPARg (DBD mutation: PPARg1 K132A/R137A, NR concentration 270 nM)
Summary of the method: as §1

[15] = tested on: PPARg homodimer (NR concentration 180 nM)
Summary of the method: as §1

[16] = tested on: PXR:RXRa (NR concentration 270 nM, RXRa partner concentration 90 nM)
Summary of the method: as §1

[17] = tested on: PXR homodimer (NR concentration 270 nM)
Summary of the method: as §1

[18] = tested on: RARa:RXR (NR concentration 270 nM, RXRa partner concentration 90 nM)
Summary of the method: as §1

[19] = tested on: RARa homodimer (NR concentration 270 nM)
Summary of the method: as §1

[20] = tested on: RARb:RXRa (NR concentration 270 nM, RXRa partner concentration 90 nM)
Summary of the method: as §1

Sequence	PBM binding z-score [1]	PBM binding z-score [2]	PBM binding z-score [3]	PBM binding z-score [4]	PBM binding z-score [5]	PBM binding z-score [6]	PBM binding z-score [7]	PBM binding z-score [8]	PBM binding z-score [9]	PBM binding z-score [10]	PBM binding z-score [11]	PBM binding z-score [12]	PBM binding z-score [13]	PBM binding z-score [14]	PBM binding z-score [15]	PBM binding z-score [16]	PBM binding z-score [17]	PBM binding z-score [18]	PBM binding z-score [19]	PBM binding z-score [20]
CCTACTGGGCCATTCAGAGGTCATTGACCATATG	3.07	4.59	6.66	3.95	0.537	3.86	2.55	3.37	1.07	2.25	4.24	4.24	0.0159	0.229	2.02	4.93	2.23	4.52	0.388	3.17
CAAACTAGGTCAAGGTCATAGTCGGTTTGTGCCA	6.58	5.31	3.83	4.11	1.07	5.92	9.25	7.76	6.24	8	8.52	8.68	4.59	1.94	4.4	5.2	2.73	5.56	1.31	4.97
CGAACTAGGTCAGAACAGGACCGTGAAGGATGAT	0.998	0.352	-0.566	0.148	-0.568	2.94	5.07	4.33	1.63	3.44	7.33	7.06	2.11	0.843	0.797	0.0175	-0.758	0.594	-0.383	2.73
ATATGTAGGTTACATCCCGGTCATTCAGGCTATG	1.09	3.77	3.88	1.83	1.18	3.66	4.96	4.25	1.8	3.35	7.52	7.38	2.01	2.46	1.78	1.39	0.762	1.6	0.487	1.99
CAGCCTAGGTCAGGGCCAATATAGGAGGAACGTT	1.73	0.833	-0.284	0.824	-1.05	2.05	1.37	1.22	0.246	0.449	1.3	1.88	-0.288	-1.23	0.413	0.404	-0.114	0.941	0.127	3.5
TCGAGAAGGTTAGGGGCATTCAGAATGGCGTCGA	0.95	0.839	-0.359	1.38	-0.293	1.83	0.297	1.19	2.23	1.43	1.15	0.162	-1.01	-0.967	0.818	0.866	-0.0334	0.991	0.387	2.02
TCGAGTAGATTACCAATGGGGCATTCAGCTTTCT	-0.309	-0.307	-0.306	0.0449	-0.399	-0.126	-0.221	-0.0351	0.935	0.435	0.795	-0.396	-0.19	-0.114	-0.291	-0.345	-0.382	-0.208	-0.677	-0.295
CCTGCTAGGTCAACGGTCAGCTAAAGCAGCTCGC	4.13	3.09	0.58	2.17	0.4	4	6.12	6.08	3.98	6.08	4.82	4.76	0.645	-0.543	2.2	1.8	-0.372	2.89	0.262	4.45
GATACAGGGTCAGCTAGAGGCCCGAGTATGGAAA	4.27	2.31	-0.511	1.8	-0.813	4.42	3.6	3.1	0.492	1.92	0.969	2.18	-0.156	-0.833	1.37	1.72	-0.766	2.93	-0.152	3.83
TAGCCTAGGTCATTCAGGAGCCAGTATAGAAAGC	4.36	3.63	0.522	2.42	0.687	3.57	1.84	2.24	0.638	1.63	1.4	2.52	0.758	0.0429	0.878	1.43	-0.343	2.19	-0.28	3.62
ATATGTAGTTTACATCCGGGTCATTCAGGCTATG	1.49	2.34	1.08	2.31	1.04	2.59	1.19	1.19	0.609	1.53	1.36	2.27	1.09	1.65	1.01	2.91	3.16	2.85	0.262	1.51
CGAACTAGGTCAACCAGGACAGTGAATACATTGA	4.29	2.78	0.571	2.31	0.00788	4.98	8.21	6.58	4.17	5.96	8.5	8.35	1.56	1.35	1.73	2.02	0.839	2.3	0.835	4.17
CCGACTGAGGCAAAGGTTACCATACTCAGTACGA	0.7	1.19	-0.159	1.48	-0.611	3.69	6.77	6.76	4.81	6.88	0.849	2.47	-0.356	-0.203	1.16	1.56	0.0581	2.31	0.408	1.78
CCTACTGGGCCACGACAGGTCATTGATTCAGTGA	0.777	2.99	1.75	1.48	-0.349	2.68	2.81	2.84	0.448	1.68	5.23	5.51	1.69	-0.106	0.946	1.97	0.00199	2.15	-0.183	2.01
CCTACTGGGCCAAAAAGGTCATTGAGGCCGATAA	3.73	4.24	2.98	4.11	0.134	4.69	3.3	3.92	1.27	3	3.53	3.88	-0.547	-0.0751	2.79	5.38	10.7	5.6	2.12	3.8
